Compounds with a hit are over-represented: about 0.37% of the library has one in this group of screens.
Vif-A3G inh = Vif-A3G binding inhibition | Q9HC16 | HeLa A3G-eYFP + Vif (tagged APOBEC3G with the HIV-1 protein that degrades it), YFP fluorescence, overnight | Potency, µM (highest dose often 46.1 µM), inactives show at the highest dose activity, negative = active, most hits filed as inhibitors | actives 0.076% (n = 410,000); also: potency is read from the fitted curve at half-maximal effect; % is scaled to controls: 0 for no effect and ±100 for the full control effect; nearly all actives have a fitted effect of over 60% in size
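HeLa cells stably expressing Vif and C-terminally eYFP-tagged A3G, seeded overnight at 37 deg C, then exposed to compound by pintool overnight at 37 deg C. Rise in yellow fluorescence (Ex 488/Em 500-530, Acumen) marks blocked Vif-driven A3G degradation.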
PTAP TSG101 blk = blocks PTAP/TSG101 interaction to inhibit HIV-1 budding; Fluorescence polarization, FITC-PTAP peptide / Tsg101 binding; Potency, µM (highest dose often 115 µM), inactives show at the highest dose activity change, negative = inhibition, actives largely listed as inhibitors; 340,000 tested, under 10 active; AID 493005; active = well fitted inhibition curve with a large enough effect in the main read-out, with a control signal flat, not every such curve was filed as active; inconclusive = small, poorly fitted or top-dose-only effect, or effect the other way, or a change in a side signal; inactive = no such curve, though single readings can be large or run the other way; also: potency is read from the fitted curve at half-maximal effect; % of control where 0% means no effect
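Steps: Tsg101 binding domain dispensed (10 uM final), compounds pinned in DMSO, FITC-labeled PTAP-motif peptide added (50 nM final); after 20 min binding at room temperature, polarization measured.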
CBFb RUNX1 block = blocks binding between human CBF-beta and RUNX1 | AlphaScreen CBFb-His/RUNX1-biotin binding, biochemical | Potency, µM (doses to about 59.8 µM), inactives show at the top dose activity, negative = inhibition, most hits filed as inhibitors | 230,000 tested, under 10 active | AID 1477; also: % of control where 0% means no effect
Target sequence (Q01196 whole entry, looked up): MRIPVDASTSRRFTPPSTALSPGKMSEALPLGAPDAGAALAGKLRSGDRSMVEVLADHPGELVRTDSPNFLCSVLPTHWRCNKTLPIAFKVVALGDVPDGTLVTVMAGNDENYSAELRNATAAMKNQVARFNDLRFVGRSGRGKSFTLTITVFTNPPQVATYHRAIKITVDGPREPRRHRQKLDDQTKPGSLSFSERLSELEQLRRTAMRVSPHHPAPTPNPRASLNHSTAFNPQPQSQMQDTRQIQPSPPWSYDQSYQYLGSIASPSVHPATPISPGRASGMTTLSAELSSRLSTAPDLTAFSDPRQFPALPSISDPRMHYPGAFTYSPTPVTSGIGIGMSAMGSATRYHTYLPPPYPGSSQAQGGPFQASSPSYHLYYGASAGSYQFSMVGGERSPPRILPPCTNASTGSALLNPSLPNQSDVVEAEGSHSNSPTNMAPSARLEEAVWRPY
Target sequence (Q13951 whole entry, looked up): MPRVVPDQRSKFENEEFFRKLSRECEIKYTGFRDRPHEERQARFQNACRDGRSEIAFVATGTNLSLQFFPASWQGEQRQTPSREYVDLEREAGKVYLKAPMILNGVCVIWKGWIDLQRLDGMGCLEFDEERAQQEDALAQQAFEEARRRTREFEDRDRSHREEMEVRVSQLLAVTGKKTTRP
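Interaction loss through any mechanism counts as activity. Pre-formed complex of His-CBF-beta and biotin-RUNX1 (30 nM apiece) is incubated with compound 15 min, then with 50 ng nickel and 50 ng streptavidin beads for 90 min before AlphaScreen detection.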
Epigenetic derep = derepresses silenced GFP reporter in murine cells; Potency, µM (series often up to 53.9 µM), for inactives: at the highest dose GFP activation, usual class: activators; AID 1865; actives 0.2% (n = 280,000); murine LDR cells, GFP reporter derepression, 30 h; also: potency is read from the fitted curve at half-maximal effect; % of control where 0% means no effect; nearly all actives have a fitted effect of over 60% in size
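In this reporter-derepression format, murine cells bearing a silenced integrated CMV-GFP locus incubate with test compound (30 h, 37 C), then are washed and imaged; fluorescent objects of 20–120 um count as induced cells.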
MBNL1 CUG block = blocks human MBNL1 binding to CUG repeat RNA; TR-FRET MBNL1-His/biotin-(CUG)12 binding, 665/545 ratio; Potency, µM (doses to about 57.5 µM), for the others: at the top dose activity change, negative = inhibition, usual class: inhibitors; actives 0.036% (n = 280,000); AID 2675; active = well fitted inhibition curve with a large enough effect in the signal ratio, with a control signal flat, not every such curve was filed as active; inconclusive = small, poorly fitted or top-dose-only effect, or effect the other way, or a change in a side signal; inactive = no such curve, though single readings can be large or run the other way; the % refers to the signal ratio; also: potency is read from the fitted curve at half-maximal effect; % is scaled to controls: 0 for no effect and ±100 for the full control effect
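MBNL1-His + Biotin-(CUG)12, cpd titration 92 nM–58 uM; Tb anti-His Ab 0.055 ng/ul, SA-XL665 5 nM (final); 60 min RT; ratiometric 665/545 nm, Ex 340 nm; normalized to buffer and full-complex controls.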
Vif-APOBEC3F blk = blocks the Vif interaction with APOBEC3F. Potency, µM (highest dose often 46.1 µM), for the others: at the top dose activity, negative = active. AID 602313. HeLa A3F-eYFP + Vif (tagged APOBEC3F with the HIV-1 protein that degrades it), YFP fluorescence increase. actives 0.2% (n = 390,000); also: potency is read from the fitted curve at half-maximal effect; % of control where 0% means no effect; nearly all actives have a fitted effect of over 65% in size
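HeLa cells stably expressing A3F-eYFP plus Vif, plated and incubated overnight at 37 deg C, then exposed to compounds overnight at 37 deg C. Blocked degradation read as raised yellow fluorescence (Ex 488/Em 500-530).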
The depositor's hits bear a star; ? = inconclusive; / = no result shown; ! = not confirmed by another sample; [ ] = dose if it differs, or a comment. Unless noted, calls follow the shape of the dose curve; as a rule, active = well fitted curve in the direction sought with a large enough effect; inconclusive = small, poorly fitted or top-dose-only effect, or another doubt; inactive = no such curve, though single readings can be large; an effect the other way counts as inactive or inconclusive.

SMILES | Vif-A3G inh | PTAP TSG101 blk | CBFb RUNX1 block | Epigenetic derep | MBNL1 CUG block | Vif-APOBEC3F blk
Nc1nonc1-c1nc2ccccc2n1CC(=O)Nc1cccc(C(F)(F)F)c1 | ? | / | / | ? | / | 25.1µM*
N#C/C(=C/c1ccc(N2CCCCC2)o1)C(=O)Nc1ccc2ccccc2c1 | 8.9% | ? | -3.5% | 2.51µM* | ? | -6.2%
C=CCN1C(=O)/C(=C/c2ccc(N(C)C)cc2)S/C1=N\c1nnc(CC)s1 | / | / | 6.1% | 12.6µM* | -3.1% | /
CCc1ccc(Oc2nc3c(C)cccn3c(=O)c2/C=C(\C#N)c2nc3ccccc3[nH]2)cc1 | -1.1% | / | / | 11.2µM* | / | -28.6%
CCCCOc1ccc(-c2cc(C(F)(F)F)c(C#N)c(SCC(=O)O)n2)cc1 | -8.9% | -28.0% | 1.4% | 25.1µM* | 2.3% | 11.2µM*
COc1cc(-c2noc(-c3cc4cccc(C)c4oc3=O)n2)cc(OC)c1OC | 8.5% | / | / | -0.5% | / | 4.2%
O=C(Nc1cc(F)cc(F)c1)c1ccc(NCCc2ccccc2)c([N+](=O)[O-])c1 | -17.5% | ? | -21.2% | -0.9% | / | ?
COc1ccc(NC(=O)Cn2c(=O)n(-c3ccccc3)c(=O)c3ccc(C(=O)NCc4ccc5c(c4)OCO5)cc32)cc1 | -11.4% | / | / | 24.3% | / | -7.2%
CCCCCCCCCC[n+]1ccc(/C=C/c2c(C)[nH]c3ccccc23)c2ccccc21 | 6.8% | / | / | / | / | /
COc1ccc(CCNC2CC(=O)N(CCc3ccccc3)C2=O)cc1 (stereo not given) | 0.8% | -1.9% | -0.7% | -4.7% | 5.8% | -1.1%
COc1ccc2[nH]c(C(=O)N/N=C/c3ccccc3OC)cc2c1 | ? | -0.3% | / | / | -3.8% | -15.8%
CC(C)(C)n1ncc2c(=O)n(Cc3ccc(SC(F)(F)F)cc3)cnc21 | 0.0% | / | / | / | / | /
N#C/C(=C\c1c(Cl)cccc1Cl)c1nc2ccccc2[nH]1 | -1.4% | 0.6% | 12.3% | -0.3% | -0.4% | -0.5%
CCN(CC)c1ccc(/C=C/c2cc(-c3ccccc3)c3ccccc3n2)cc1 | ? | ? | ? | 3.16µM* | 37.6% | ?
CN1/C(=C\C=C(/C#N)C(=O)Nc2ccc(Cl)cc2)C(C)(C)c2ccccc21 | 7.08µM* | ? | 13.3% | 22.4µM* | / | ?
CCCCNc1c(-c2ccc(SC(C)CC)cc2)nc2cnccn12 (stereo not given) | ? | -15.5% | / | / | / | 10µM*
N#C/C(=C/c1ccc(N2CCOCC2)o1)c1nc2ccccc2[nH]1 | ? | ? | -13.3% | 15.8µM* | ? | ?
COc1cc2sc3cc(NCCCN4CCOCC4)ccc3c(=O)c2cc1OC | 8.5% | / | / | / | / | -12.4%
COc1ccc(/C=C/C(=O)c2ccc([N+](=O)[O-])o2)cc1OC | 7.94µM* | -2.1% | / | / | / | ?
CCN(c1ccccc1)c1nnc(NC(=O)Nc2ccc(Br)c(C)c2)s1 | 0.0% | / | / | 0.2% | / | 0.4%
CC(C)Oc1ccc(-c2nc(-c3cccnc3)no2)cc1 | 4.1% | / | / | / | / | /
CC(C)(C)n1ncc2c(=O)n(Cc3ccc(Cl)c(C(F)(F)F)c3)cnc21 | -9.2% | / | / | / | / | /
CCc1ccc(Nc2nnc(-c3cc4cc(OC)ccc4oc3=O)s2)cc1 | 2.2% | / | / | 15.8µM* | / | 0.3%
Cc1cccc(C(=O)Nc2ccccc2SCC(=O)Nc2ccc(C)c(Cl)c2)c1 | 0.8% | -0.5% | 4.7% | 1.0% | 1.0% | -9.1%
C=C1C(=O)C=C2CN(C(=O)c3ccccc3)[C@@](Cc3ccc(F)cc3)(C(=O)OC)[C@@H]12 | 7.08µM* | 1.6% | 5.1%[2.36 µM] | 11.6% | -13.7% | -9.8%
Cc1ccc(NC(=O)COC(=O)c2ccccc2OCC(=O)Nc2ccc(Br)cc2)c(C)c1 | 0.5% | / | / | / | / | /
O=C(C[n+]1c2ccccc2cc2ccccc21)c1ccc(F)cc1 | 5.3% | / | / | / | / | /
CC1CCN(C(=O)C(C)Sc2nc(-c3ccccc3)cc(C(F)(F)F)n2)CC1 (stereo not given) | 20µM*! | -4.4% | 6.9% | 4.4% | -3.3% | -3.6%
